Bioassay records deposited in PubChem by National Center for Advancing Translational Sciences (NCATS).
This excerpt belongs to a sample that is enriched for hits.
JMJD2E inh: JMJD2E (human) inhibition; JMJD2E catalytic domain, FDH-coupled NADH fluorescence (FDH is formaldehyde dehydrogenase); Potency, µM (series often up to 57.1 µM), without a hit: at the top dose activity change, negative = inhibition, usual class: inhibitors; actives 1.6% (n = 230,000); B2RXH2; AID 2147; active = well fitted inhibition curve with a large enough effect, not every such curve was filed as active; inconclusive = small, poorly fitted or top-dose-only effect, or another doubt; inactive = no such curve, though single readings can be large or run the other way;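 note: 0% = wells with enzyme and -100% = buffer wells without enzyme; nearly all actives have a fitted effect of over 50% in size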
Target sequence (B2RXH2 1-337 limits assumed): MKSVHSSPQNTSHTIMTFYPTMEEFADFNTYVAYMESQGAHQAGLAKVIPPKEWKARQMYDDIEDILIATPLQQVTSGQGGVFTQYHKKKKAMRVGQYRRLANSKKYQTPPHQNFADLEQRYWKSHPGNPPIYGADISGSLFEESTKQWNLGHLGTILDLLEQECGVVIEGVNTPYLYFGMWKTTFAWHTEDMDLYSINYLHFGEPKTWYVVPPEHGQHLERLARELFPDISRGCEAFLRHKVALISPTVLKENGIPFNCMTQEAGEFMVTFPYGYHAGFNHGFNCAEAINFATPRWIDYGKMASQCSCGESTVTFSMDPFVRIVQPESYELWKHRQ
RECQ1 helicase: blocks DNA unwinding by human RECQ1. P46063. RECQ1 DNA unwinding, red fluorescence kinetic read. Potency, µM (titrated, usually from 57.3 µM), for the others: at the top dose activity, negative = inhibition, most hits filed as inhibitors. actives 0.54% (n = 240,000). AID 2549;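 note: plate controls were vehicle for no effect and no enzyme for full effect; nearly all actives have a fitted effect of over 30% in size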
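50 nM RECQ1T1 preincubated 15 min with compound in Tris pH 8.0 buffer with MgCl2, DTT, Tween-20 and 2.5 ug/ml poly(dI-dC); started with 200 nM TAMRA/BHQ-2 forked duplex and 2 mM ATP. Unwinding read as fluorescence (525/598 nm), two reads 2 h apart.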
PKM2 activator: PKM2 (human) enzyme activation. Potency, µM (top dose mostly 57.5 µM), for the others: at the highest dose activation, most hits filed as activators. P14618. actives 0.34% (n = 260,000). purified PKM2, Kinase-Glo ATP luminescence, activation; response scale: 0% is enzyme alone, no compound; note: nearly all actives have a fitted effect of over 55% in size
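Purified hPK-M2 (>95%) run at intermediate activity with 0.1 mM ADP and 0.5 mM PEP in 50 mM imidazole pH 7.2, KCl, MgCl2; 1 h room temperature. ATP formed read by Kinase-Glo luminescence; normalized to uninhibited and no-enzyme controls.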
BLM inh: inhibitors of human Bloom syndrome helicase BLM; P54132; recombinant BLM DNA unwinding, fluorescence dequenching; Potency, µM (titrated, usually from 56.1 µM), for the others: top-dose activity change, negative = inhibition, actives largely listed as inhibitors; actives 0.2% (n = 350,000); AID 2528;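 note: plate controls were vehicle for no effect and no enzyme for full effect; nearly all actives have a fitted effect of over 35% in size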
APEX1 inh: blocks human APE1 abasic DNA cleavage; Potency, µM (highest dose often 65.8 µM), for inactives: at the top dose activity change, negative = inhibition, hits mostly inhibitors; recombinant APE1, TAMRA/BHQ-2 abasic DNA cleavage fluorescence; P27695; actives 0.35% (n = 350,000);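 note: plate controls were vehicle for no effect and reference inhibitor for full effect; nearly all actives have a fitted effect of over 55% in size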
Target sequence (P27695 whole entry, looked up): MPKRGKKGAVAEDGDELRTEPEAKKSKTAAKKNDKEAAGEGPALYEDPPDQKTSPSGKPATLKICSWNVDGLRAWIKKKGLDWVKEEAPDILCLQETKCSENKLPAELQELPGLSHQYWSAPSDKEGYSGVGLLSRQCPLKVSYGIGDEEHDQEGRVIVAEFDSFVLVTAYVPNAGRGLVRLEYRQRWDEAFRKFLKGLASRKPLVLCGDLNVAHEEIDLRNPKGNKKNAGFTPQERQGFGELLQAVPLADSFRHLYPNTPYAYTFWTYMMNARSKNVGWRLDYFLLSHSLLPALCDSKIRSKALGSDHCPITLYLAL
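Enzyme (0.75 nM final) and test compound are incubated 15 min at room temperature before adding 50 nM quenched THF abasic-site duplex. Cleavage dequenches TAMRA, followed at 525/598 nm over three reads one minute apart.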
Numbers without * were called inactive; i = inactive; ? = inconclusive; / = no result shown; ! = a repeat was not active; [ ] = remark or other dose. Unless noted, calls come from the whole dose curve; as a rule, active = well fitted curve in the direction sought with a large enough effect; inconclusive = small, poorly fitted or top-dose-only effect, or another doubt; inactive = no such curve, though single readings can be large; an effect the other way counts as inactive or inconclusive. Unless noted, % is set by controls: 0 for no effect and ±100 for the full control effect; potency is the fitted concentration of half-maximal effect.

SMILES	JMJD2E inh	RECQ1 helicase	PKM2 activator	BLM inh	APEX1 inh
NNc1nc2c(Cl)c(Cl)ccc2s1	-14%	-27%	-25%	-27%	3.2µM*
COc1ccc(C(=O)c2ccccc2)c(O)c1O	22µM*	i	/	-2%	-4%
O=c1c(-c2cccc([N+](=O)[O-])c2)[n+]([O-])c2ccccc2n1O	22µM*	-13%	-8%	-2%	-10%
O=C(O)CC(C(=O)O)N1C(=O)/C(=C/C=C/c2ccco2)SC1=S (stereo not drawn)	11µM*	4µM*	7%	107%	1µM*
O=[N+]([O-])c1ccc2c(c1)N([O-])C1(CCCCC1)[N+]2=O	11µM*	-2%	14%	-14%	-5%
CC1(C)S[C@@H]2[C@H](NC(=O)Cc3ccccc3)C(=O)N2[C@H]1C(=O)O (tested in a mixture with another compound)	/	/	/	/	-1%
FC(F)(F)c1cnc(C(c2ccccc2)c2ncn[nH]2)c(Cl)c1 (stereo not drawn)	11%	i	-4%	-13%	-1%
CCOc1cc(C(=O)NCCN2C(=O)S/C(=C\c3cccnc3)C2=O)cc(OCC)c1OCC	-1%	3%	18µM*	-4%	-8%
Oc1ccc2c(c1)OCO2	/	-3%	/	/	1%
COC1=C(OC)C(=O)c2ccccc2C1=O	11µM*	-11%	/	/	-5%
COc1ccc(COC(=O)NC2CCN(S(=O)(=O)c3ccc(OC)cc3)CC2)cc1	-3%	-9%	20µM*	-4%	-8%
Cc1cc(S(=O)(=O)Nc2ccc3c(c2)COC3=O)ccc1F	?	16%	11µM*	0%	13%
COc1cccc2c(SCC(=O)N/N=C/c3ccccc3)cc(C)nc12	-10%	-6%	20%	-2%	-3%
O=C(Nc1ccc(-c2nc3cc(NC(=O)c4ccc(F)cc4)ccc3o2)cc1)c1ccc(F)cc1	/	/	/	2%	/
NS(=O)(=O)c1ccc(NC(=O)Cn2nc(C(=O)O)c3ccccc3c2=O)cc1	/	/	/	1%	-6%
O=C(N/N=C/c1ccc([N+](=O)[O-])cc1)c1ccc2nc[nH]c2c1	-5%	i	-10%	-1%	-5%
O=[N+]([O-])c1ccccc1OCCCn1cnc2ccccc21	?	i	18µM*	-5%	1%
Cc1ccc(O)c(N=CC2=C(O)c3ccccc3C2=O)c1	-5%	-17%	0%	-8%	-9%
CCCCc1nc2c(c3c1C[C@H](C)OC3)CN(C(=O)N[C@H](C(=O)OC)C(C)C)CC2	5%[11.4 µM]	6%[11.5 µM]	-4%[11.5 µM]	-1%[12.4 µM]	-1%[12.4 µM]
Oc1ccc(O)c2c1C1c3ccccc3C2c2ccccc21	/	/	-2%	-11%	11%
C=C(C)C(=O)Nc1cccc(C2=NOC3(C2)C[C@H](C(N)=O)N(C(=O)c2ccccc2)C3)c1 (stereo partly drawn)	2%	i	-8%	1%	-5%
C[C@@H](O)[C@@H]1C(=O)N2C(C(=O)O)=C([C@H]3CCCO3)S[C@H]12	/	/	/	-2%	/
Cc1ccc2c(c1)/C(=C/c1ccccc1)C(=O)N2	/	/	/	-13%	-7%
O=C(c1ccco1)N1CCN(C(=O)c2cc(Cl)nc3ccccc23)CC1	/	/	/	/	21%
S=C(Nc1ccc2nsnc2c1)N1CCCCC1	11µM*	-1%	0%	-17%	-9%
SMILES	JMJD2E inh	RECQ1 helicase	PKM2 activator	BLM inh	APEX1 inh
Cc1ccc(-c2cc(C(=O)NCc3ccco3)c3ccccc3n2)o1	?	?	?	-22%	32µM*
O=C(CSc1cccc2cccnc12)N/N=C/c1cccc(O)c1	?	-6%	1%	-6%	1%
C[C@@H]1O[C@@H](O[C@@H]2C(=O)c3c(O)cc(O)cc3O[C@H]2c2ccc(O)c(O)c2)[C@H](O)[C@H](O)[C@H]1O	/	/	/	/	-40%
CC(=O)Nc1cc(OC(C)=O)c2nonc2c1OC(C)=O	-29%	5µM*	3%	1.6µM*	?
COc1ccc(S(=O)(=O)NCCCCC(=O)O)cc1C(=O)O	1%	-7%	0%	3%	3%
C=CC(=O)OCC(CO)(COC(=O)C=C)COC(=O)C=C	/	-3%	/	/	5%
Cc1cc(C)c2[nH]c(=O)c(C(c3nnnn3C(C)(C)C)N3CCN(C(=O)c4ccco4)CC3)cc2c1 (stereo not drawn)	-3%	4%	11µM*	-6%	5%
C=C(C)C(=O)Nc1cccc(C2=NOC3(C2)C[C@@H](C(N)=O)N(C(=O)C2(C)CC2)C3)c1 (stereo partly drawn)	-17%	10µM*	-15%	4%	?
N#C/C(=C/c1ccc(N2CCOCC2)o1)c1ccc(Cl)cc1	?	-17%	1.3µM*	0%	-7%
CCC(CC)=NNc1ccc(S(N)(=O)=O)cc1[N+](=O)[O-]	-2%	1%	18µM*	-2%	2%
CC1=CC(C)(C)Nc2ccc(OC(=O)CN3C(=O)c4cccc5cccc(c45)C3=O)cc21	13µM*	-9%	29%	-15%	20%
O=C1/C(=C\c2cc([N+](=O)[O-])ccc2O)SC(=S)N1Cc1ccc(Cl)cc1	/	/	/	32µM*	?
CO[C@H](C(=O)[C@@H](O)[C@@H](C)O)C1Cc2cc3cc(O[C@H]4C[C@@H](O[C@H]5C[C@@H](O)[C@H](O)[C@@H](C)O5)[C@@H](O)[C@@H](C)O4)c(C)c(O)c3c(O)c2C(=O)[C@H]1O[C@H]1C[C@@H](O[C@H]2C[C@@H](O[C@H]3C[C@](C)(O)[C@H](O)[C@@H](C)O3)[C@H](O)[C@@H](C)O2)[C@H](O)[C@@H](C)O1 (stereo partly drawn)	/	/	/	-6%	/
Cn1c(=O)n(C)c2cc(S(=O)(=O)NCc3ccccc3)ccc21	0%	i	18µM*	-1%	-1%
COc1ccc2nc(Cl)c(C3CC(c4ccco4)=NN3C(=O)CCCC(=O)O)cc2c1 (stereo not drawn)	-18%	-2%	22µM*	-3%	-6%
Nc1c(/C=C2/C=CC(=O)C(O)=C2)c(=O)nc2sc(CC(=O)N3CCCC3)nn12	/	/	/	-19%	11µM*
Cc1cc2nc(C)c(=O)n(C)c2cc1C	?	3%	7%	0%	-2%
CSc1nc(N)nc(SCC(=O)Nc2cccc(F)c2)c1C#N	2%	-2%	1.4µM*	-3%	3%
COC/C=C/C1=CC2=CC(=O)C(C)(OC(=O)c3cnc4ccccc4n3)C(=O)C2=CN1CCN1CCOCC1 (stereo not drawn)	13µM*!	12%[11.5 µM]	0%[11.5 µM]	-15%[12.4 µM]	-6%[12.4 µM]
COc1ncc2nc(-c3ccccc3)c(=O)n(C)c2n1	/	0%	/	5%	-5%
